Consider 1 sequence from PMC7862700, “An all-to-all approach to the identification of sequence-specific readers for epigenetic DNA modifications on cytosine”.

What all share (experiment): DAPPL (digital affinity profiling via proximity ligation, sequencing); 10 mM Tris-HCl pH 7.5, 50 mM NaCl, 1 mM DTT, 4% glycerol, room temperature, 30 min; GST-TFs on glutathione beads, 16-mer random dsDNA library, 0.1% formaldehyde crosslink after washing; high values mean tight binding
The target in experiment [1] is T1, FEV (Homo sapiens, UniProt Q99581 1-238).
T1 sequence: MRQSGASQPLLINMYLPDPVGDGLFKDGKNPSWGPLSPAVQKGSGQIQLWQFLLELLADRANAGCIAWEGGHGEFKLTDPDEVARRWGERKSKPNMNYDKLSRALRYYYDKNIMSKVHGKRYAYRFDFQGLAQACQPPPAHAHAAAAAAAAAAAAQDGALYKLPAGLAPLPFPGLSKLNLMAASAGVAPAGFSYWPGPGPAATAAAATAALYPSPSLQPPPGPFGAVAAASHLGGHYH
Particulars: protein: recombinant; tags: N-terminal GST; dsDNA, one strand shown. The method in brief: (§1)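 Human transcription factors were made in yeast as GST fusions, captured on glutathione beads and barcoded with DNA. With a tag-only sample included, the pool was incubated with 200 nmole of a random double-stranded 16-mer DNA library in Tris/NaCl/DTT/glycerol buffer at room temperature for 30 min, then crosslinked with 0.1% formaldehyde after washing, ligated by proximity, amplified and sequenced. For binding signal, each hexamer's read frequency for a factor is divided by its frequency for the tag-only sample.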

The target of experiment [2] is ETV5 (Homo sapiens, UniProt P41161 1-510). Particulars: protein: recombinant; tags: N-terminal GST; dsDNA, one strand shown. The method in brief:
as §1

For experiment [3], the target named is HSF1 (Homo sapiens, UniProt Q00613 1-529). The conditions noted are these: protein: recombinant; tags: N-terminal GST; chain copies: 3; dsDNA, one strand shown. The method in brief: as §1
For experiment [4], the target named is T2, SPIC (Homo sapiens, UniProt Q8N5J4 1-248).
T2 sequence: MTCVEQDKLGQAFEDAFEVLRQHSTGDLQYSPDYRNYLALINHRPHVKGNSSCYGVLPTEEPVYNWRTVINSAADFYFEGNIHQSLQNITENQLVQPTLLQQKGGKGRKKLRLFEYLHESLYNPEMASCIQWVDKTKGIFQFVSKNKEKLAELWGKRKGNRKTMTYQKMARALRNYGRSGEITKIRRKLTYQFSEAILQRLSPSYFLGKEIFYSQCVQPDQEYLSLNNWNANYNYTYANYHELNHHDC
Particulars: protein: recombinant; tags: N-terminal GST; dsDNA, one strand shown. The method in brief:
as §1

Experiment [5] concerns the target ELF4 (Homo sapiens, UniProt Q99607 1-663). Particulars: protein: recombinant; tags: N-terminal GST; dsDNA, one strand shown. The method in brief:
as §1

Experiment [6] addresses T3, ELK4 (Homo sapiens, UniProt P28324-2 1-405).
T3 sequence: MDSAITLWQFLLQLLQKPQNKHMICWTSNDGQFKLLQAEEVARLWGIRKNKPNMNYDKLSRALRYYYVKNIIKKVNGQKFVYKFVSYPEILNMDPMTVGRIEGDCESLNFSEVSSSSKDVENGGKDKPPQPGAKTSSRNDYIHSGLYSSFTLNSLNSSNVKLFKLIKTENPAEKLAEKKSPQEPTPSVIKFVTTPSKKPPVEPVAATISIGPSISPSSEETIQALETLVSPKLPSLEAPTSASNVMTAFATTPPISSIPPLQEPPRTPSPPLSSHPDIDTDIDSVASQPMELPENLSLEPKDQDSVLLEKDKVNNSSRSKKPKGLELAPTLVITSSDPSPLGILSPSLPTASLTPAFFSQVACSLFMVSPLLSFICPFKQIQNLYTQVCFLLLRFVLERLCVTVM
Particulars: protein: recombinant; tags: N-terminal GST; dsDNA, one strand shown. The method in brief:
as §1

The target in experiment [7] is T4, ETV2 (Homo sapiens, UniProt O00321 1-342).
T4 sequence: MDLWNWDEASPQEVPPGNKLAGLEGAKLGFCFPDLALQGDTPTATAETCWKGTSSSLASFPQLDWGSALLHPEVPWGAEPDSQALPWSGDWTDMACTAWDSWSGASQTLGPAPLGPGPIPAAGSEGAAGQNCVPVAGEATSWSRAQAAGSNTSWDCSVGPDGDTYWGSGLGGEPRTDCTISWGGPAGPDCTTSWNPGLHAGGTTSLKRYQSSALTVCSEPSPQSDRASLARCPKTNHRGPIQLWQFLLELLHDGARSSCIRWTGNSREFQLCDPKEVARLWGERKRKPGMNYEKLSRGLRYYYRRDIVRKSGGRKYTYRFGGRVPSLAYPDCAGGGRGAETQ
The conditions noted are these: protein: recombinant; tags: N-terminal GST; dsDNA, one strand shown. The method in brief:
as §1

The target of experiment [8] is T5, ELF3 (Homo sapiens, UniProt P78545 1-371).
T5 sequence: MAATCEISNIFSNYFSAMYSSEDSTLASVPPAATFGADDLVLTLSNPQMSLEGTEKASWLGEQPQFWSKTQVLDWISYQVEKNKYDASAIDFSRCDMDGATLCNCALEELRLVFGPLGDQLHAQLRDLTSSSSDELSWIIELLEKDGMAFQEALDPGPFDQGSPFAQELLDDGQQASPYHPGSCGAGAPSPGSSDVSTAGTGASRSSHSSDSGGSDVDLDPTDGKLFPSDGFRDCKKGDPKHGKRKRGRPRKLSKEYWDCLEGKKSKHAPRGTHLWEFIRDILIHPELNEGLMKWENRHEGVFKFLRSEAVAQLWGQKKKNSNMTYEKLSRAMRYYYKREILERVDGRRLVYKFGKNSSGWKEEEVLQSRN
The conditions noted are these: protein: recombinant; tags: N-terminal GST; dsDNA, one strand shown. The method in brief: as §1

Experiment [9] concerns the target CRX (Homo sapiens, UniProt O43186 1-299). The conditions noted are these: protein: recombinant; tags: N-terminal GST; dsDNA, one strand shown. The method in brief:
as §1

In experiment [10] the target is ETV1 (Homo sapiens, UniProt P50549 1-477). Particulars: protein: recombinant; tags: N-terminal GST; dsDNA, one strand shown. The method in brief: as §1
Experiment [11] concerns the target T6, ERF (Homo sapiens, UniProt P50548 1-548).
T6 sequence: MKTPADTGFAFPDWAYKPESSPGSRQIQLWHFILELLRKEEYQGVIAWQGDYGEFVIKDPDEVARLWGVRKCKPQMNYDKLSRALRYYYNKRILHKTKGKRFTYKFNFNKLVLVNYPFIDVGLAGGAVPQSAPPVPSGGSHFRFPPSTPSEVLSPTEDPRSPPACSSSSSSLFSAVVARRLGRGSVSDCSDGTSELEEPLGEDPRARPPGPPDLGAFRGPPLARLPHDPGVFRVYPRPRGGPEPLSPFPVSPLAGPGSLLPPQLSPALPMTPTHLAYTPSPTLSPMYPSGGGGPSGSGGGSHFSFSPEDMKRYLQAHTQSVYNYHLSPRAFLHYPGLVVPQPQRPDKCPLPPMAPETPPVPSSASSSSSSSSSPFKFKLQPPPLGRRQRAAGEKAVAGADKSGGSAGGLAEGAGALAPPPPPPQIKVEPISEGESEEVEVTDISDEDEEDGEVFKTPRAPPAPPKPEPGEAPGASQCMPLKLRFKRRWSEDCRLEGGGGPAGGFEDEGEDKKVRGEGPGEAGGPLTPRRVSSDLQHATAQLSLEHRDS
Particulars: protein: recombinant; tags: N-terminal GST; dsDNA, one strand shown. The method in brief:
as §1

For experiment [12], the target named is T7, ETV3L (Homo sapiens, UniProt Q6ZN32 1-361).
T7 sequence: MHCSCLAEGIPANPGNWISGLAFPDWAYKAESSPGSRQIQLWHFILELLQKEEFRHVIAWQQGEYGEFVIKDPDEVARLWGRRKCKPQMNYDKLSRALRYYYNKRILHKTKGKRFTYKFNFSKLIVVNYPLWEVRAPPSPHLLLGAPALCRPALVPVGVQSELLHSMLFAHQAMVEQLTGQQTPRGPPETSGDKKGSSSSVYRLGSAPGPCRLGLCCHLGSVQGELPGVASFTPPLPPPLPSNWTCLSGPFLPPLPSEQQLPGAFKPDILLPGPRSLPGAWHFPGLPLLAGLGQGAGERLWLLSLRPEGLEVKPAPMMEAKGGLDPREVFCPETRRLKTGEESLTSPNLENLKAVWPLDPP
Particulars: protein: recombinant; tags: N-terminal GST; dsDNA, one strand shown. The method in brief: as §1

Experiment [13] deals with T8, ETS2 (Homo sapiens, UniProt P15036 1-469).
T8 sequence: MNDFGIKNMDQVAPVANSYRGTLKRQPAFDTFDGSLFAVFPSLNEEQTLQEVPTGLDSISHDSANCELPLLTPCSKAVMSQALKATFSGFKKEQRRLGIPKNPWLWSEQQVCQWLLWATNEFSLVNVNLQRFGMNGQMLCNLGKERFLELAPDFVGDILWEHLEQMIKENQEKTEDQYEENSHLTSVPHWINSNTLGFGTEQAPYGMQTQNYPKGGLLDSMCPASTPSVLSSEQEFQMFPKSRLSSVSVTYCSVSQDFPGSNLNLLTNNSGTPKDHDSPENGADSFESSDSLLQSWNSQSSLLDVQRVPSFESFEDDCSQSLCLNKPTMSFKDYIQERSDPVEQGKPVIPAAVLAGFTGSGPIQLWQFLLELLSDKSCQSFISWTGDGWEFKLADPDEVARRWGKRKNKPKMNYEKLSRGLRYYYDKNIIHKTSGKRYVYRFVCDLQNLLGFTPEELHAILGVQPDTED
The conditions noted are these: protein: recombinant; tags: N-terminal GST; dsDNA, one strand shown. The method in brief:
as §1

Experiment [14] addresses T9, SPDEF (Homo sapiens, UniProt O95238 1-335).
T9 sequence: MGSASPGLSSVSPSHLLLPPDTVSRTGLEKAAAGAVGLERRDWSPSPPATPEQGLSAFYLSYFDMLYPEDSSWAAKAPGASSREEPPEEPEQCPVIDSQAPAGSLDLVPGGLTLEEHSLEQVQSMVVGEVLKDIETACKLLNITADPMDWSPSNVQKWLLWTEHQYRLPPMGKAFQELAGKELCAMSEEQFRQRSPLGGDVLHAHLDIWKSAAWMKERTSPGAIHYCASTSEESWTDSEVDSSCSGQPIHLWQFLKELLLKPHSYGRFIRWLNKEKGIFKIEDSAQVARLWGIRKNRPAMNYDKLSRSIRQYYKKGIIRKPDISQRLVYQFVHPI
Particulars: protein: recombinant; tags: N-terminal GST; dsDNA, one strand shown. The method in brief:
as §1

The target in experiment [15] is T10, ETV7 (Homo sapiens, UniProt Q9Y603 1-341).
T10 sequence: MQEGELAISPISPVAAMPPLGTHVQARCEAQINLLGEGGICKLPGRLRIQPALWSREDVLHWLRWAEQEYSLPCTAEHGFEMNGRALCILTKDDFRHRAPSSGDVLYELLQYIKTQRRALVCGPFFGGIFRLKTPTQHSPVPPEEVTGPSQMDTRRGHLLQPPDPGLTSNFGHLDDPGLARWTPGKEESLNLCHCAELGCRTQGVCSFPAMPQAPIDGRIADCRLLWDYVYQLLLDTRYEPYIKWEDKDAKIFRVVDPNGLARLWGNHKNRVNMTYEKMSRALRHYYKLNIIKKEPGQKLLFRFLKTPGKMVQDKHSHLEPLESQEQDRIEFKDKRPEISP
Particulars: protein: recombinant; tags: N-terminal GST; dsDNA, one strand shown. The method in brief:
as §1

Experiment [16] concerns the target T11, ELF5 (Homo sapiens, UniProt Q9UKW6-2 1-255).
T11 sequence: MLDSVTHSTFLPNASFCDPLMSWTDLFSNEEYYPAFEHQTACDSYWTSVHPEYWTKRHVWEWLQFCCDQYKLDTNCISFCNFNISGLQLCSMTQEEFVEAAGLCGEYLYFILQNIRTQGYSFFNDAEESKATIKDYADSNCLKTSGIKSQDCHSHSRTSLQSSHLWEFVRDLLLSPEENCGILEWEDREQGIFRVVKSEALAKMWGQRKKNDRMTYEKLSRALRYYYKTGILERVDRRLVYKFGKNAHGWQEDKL
The conditions noted are these: protein: recombinant; tags: N-terminal GST; dsDNA, one strand shown. The method in brief: as §1

Experiment [17] has as its target T12, ETV3 (Homo sapiens, UniProt P41162-2 1-143).
T12 sequence: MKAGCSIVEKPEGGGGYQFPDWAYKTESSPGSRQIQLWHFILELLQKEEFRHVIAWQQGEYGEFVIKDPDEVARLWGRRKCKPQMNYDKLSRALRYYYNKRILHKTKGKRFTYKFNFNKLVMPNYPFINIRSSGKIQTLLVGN
The conditions noted are these: protein: recombinant; tags: N-terminal GST; dsDNA, one strand shown. The method in brief:
as §1

Experiment [18] addresses ETV6 (Homo sapiens, UniProt P41212 1-452). Particulars: protein: recombinant; tags: N-terminal GST; dsDNA, one strand shown. The method in brief:
as §1

ETV1, sequence (P50549 whole entry): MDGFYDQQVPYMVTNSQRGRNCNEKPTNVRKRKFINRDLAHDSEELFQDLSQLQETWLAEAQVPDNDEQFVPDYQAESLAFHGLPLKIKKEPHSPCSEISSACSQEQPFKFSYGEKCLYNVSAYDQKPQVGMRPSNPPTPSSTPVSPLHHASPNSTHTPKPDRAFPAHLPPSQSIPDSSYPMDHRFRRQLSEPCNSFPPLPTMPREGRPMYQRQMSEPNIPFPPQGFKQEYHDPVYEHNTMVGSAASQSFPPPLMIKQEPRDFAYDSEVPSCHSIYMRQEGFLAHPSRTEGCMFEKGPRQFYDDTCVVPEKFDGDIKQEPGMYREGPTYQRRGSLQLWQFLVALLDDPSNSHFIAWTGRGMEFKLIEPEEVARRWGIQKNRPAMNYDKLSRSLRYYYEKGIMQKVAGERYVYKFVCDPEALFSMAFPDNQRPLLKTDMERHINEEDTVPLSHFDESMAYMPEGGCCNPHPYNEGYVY
ELF4, sequence (Q99607 whole entry): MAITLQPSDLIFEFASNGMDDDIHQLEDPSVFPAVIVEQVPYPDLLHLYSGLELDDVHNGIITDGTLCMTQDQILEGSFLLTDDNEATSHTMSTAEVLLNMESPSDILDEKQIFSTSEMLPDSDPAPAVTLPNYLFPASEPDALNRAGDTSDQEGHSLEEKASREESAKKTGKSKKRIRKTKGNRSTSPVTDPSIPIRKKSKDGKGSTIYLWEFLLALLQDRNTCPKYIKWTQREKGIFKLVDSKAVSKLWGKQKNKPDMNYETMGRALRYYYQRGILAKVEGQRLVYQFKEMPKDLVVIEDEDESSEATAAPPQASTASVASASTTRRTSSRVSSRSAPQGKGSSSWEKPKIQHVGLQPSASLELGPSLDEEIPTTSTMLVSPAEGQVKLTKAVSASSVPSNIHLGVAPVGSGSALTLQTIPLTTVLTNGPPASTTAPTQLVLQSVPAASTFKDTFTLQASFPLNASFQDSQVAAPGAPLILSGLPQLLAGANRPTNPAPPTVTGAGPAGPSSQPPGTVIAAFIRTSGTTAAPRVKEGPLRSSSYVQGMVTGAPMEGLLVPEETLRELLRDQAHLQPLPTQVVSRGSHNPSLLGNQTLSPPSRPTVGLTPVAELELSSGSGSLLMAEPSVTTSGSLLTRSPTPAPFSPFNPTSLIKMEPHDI
HSF1, sequence (Q00613 whole entry): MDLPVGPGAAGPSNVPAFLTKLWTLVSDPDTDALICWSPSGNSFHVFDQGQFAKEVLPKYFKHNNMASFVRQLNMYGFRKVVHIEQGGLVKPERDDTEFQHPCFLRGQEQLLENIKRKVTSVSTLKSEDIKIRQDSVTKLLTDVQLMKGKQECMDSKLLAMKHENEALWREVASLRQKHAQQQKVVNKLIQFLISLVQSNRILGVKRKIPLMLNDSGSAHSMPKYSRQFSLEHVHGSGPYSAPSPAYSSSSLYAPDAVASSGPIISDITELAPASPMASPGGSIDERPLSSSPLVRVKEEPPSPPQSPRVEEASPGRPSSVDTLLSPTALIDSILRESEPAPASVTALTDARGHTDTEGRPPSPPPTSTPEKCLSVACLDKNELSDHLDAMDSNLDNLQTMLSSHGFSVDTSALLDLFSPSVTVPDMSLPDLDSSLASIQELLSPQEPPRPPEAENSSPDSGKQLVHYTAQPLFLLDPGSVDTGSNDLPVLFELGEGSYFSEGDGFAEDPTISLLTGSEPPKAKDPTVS
CRX, sequence (O43186 whole entry): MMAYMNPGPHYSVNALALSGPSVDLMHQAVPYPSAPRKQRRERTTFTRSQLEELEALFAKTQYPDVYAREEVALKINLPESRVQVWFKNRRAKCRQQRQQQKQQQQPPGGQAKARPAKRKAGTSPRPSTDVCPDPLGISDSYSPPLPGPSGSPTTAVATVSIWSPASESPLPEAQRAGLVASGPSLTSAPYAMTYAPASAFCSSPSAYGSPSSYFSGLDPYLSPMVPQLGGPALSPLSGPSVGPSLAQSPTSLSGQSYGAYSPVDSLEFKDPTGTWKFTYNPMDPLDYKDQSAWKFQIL
ETV6, sequence (P41212 whole entry): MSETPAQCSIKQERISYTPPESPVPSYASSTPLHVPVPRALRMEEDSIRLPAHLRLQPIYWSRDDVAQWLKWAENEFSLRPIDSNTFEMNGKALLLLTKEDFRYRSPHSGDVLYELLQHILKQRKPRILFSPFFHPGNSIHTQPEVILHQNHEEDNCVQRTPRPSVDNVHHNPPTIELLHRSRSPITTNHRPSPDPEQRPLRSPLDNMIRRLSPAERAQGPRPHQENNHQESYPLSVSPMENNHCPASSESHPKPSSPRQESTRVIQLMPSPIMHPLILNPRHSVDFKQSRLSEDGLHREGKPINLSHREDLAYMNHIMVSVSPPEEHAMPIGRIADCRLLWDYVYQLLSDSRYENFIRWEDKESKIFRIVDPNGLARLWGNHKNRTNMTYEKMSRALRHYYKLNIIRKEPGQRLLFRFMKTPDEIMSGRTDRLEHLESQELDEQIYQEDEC
ETV5, sequence (P41161 whole entry): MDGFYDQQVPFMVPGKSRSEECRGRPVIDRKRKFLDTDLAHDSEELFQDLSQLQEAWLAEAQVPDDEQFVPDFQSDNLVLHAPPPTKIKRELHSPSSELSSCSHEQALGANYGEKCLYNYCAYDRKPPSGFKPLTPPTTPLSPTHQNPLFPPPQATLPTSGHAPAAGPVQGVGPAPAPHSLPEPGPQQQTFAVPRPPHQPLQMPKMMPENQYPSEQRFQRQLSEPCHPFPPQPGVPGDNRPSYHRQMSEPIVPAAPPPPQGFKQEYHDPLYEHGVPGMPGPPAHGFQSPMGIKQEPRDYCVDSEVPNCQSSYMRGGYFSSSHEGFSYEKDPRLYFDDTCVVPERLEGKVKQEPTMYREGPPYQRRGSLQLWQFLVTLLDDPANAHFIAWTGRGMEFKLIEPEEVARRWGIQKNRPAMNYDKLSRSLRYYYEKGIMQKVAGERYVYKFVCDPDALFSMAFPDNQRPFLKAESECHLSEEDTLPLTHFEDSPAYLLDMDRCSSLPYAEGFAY

Take TTCACT: the binding signal is 1.4 fold enrichment (6-mer frequency, TF over GST control) in experiment [1]; 1.31 fold enrichment (6-mer frequency, TF over GST control) in [2]; 1.13 fold enrichment (6-mer frequency, TF over GST control) in [3]; 1.16 fold enrichment (6-mer frequency, TF over GST control) in experiment [4]; 1.34 fold enrichment (6-mer frequency, TF over GST control) in [5]; 1.42 fold enrichment (6-mer frequency, TF over GST control) in [6]. Besides, the binding signal was 1.39 fold enrichment (6-mer frequency, TF over GST control) in [7]; 1.2 fold enrichment (6-mer frequency, TF over GST control) in experiment [8]; 1.1 fold enrichment (6-mer frequency, TF over GST control) in [9]; 1.33 fold enrichment (6-mer frequency, TF over GST control) in experiment [10]; 1.42 fold enrichment (6-mer frequency, TF over GST control) in [11]; 1.4 fold enrichment (6-mer frequency, TF over GST control) in experiment [12]. For the same sequence, the binding signal is 1.41 fold enrichment (6-mer frequency, TF over GST control) in [13]; 1.32 fold enrichment (6-mer frequency, TF over GST control) in experiment [14]; 1.36 fold enrichment (6-mer frequency, TF over GST control) in [15]; 1.32 fold enrichment (6-mer frequency, TF over GST control) in experiment [16]; 1.3 fold enrichment (6-mer frequency, TF over GST control) in experiment [17]; 1.23 fold enrichment (6-mer frequency, TF over GST control) in experiment [18].
